A selection: hits, their analogues and other compounds. The true share with any hit is near 9.2%.
ELG1 DNA repair – inhibitors of ELG1-dependent DNA repair in HEK293T cells. AID 504467. Potency, µM (series often up to 46.1 µM), hits mostly inhibitors. HEK293T ELG1-luciferase reporter, luminescence, 16 h; DNA damage induced by 5-fluorouridine. hit rate 2.3% among 330,000; also: nearly all actives have a fitted effect of over 55% in size
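Overnight (16 hr) co-exposure of 2,000 cells/well to 5-fluorouridine and compound at 37 °C preceded detection. Luciferase was quantified via ONE-Glo luminescence; loss of signal denotes inhibition.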
NPC1 promoter act – NPC1 promoter activation; AID 485313; Potency, µM (titrated, usually from 9.22 µM), most hits filed as activators; hit rate 2.4% among 320,000; Huh7 NPC1 promoter luciferase reporter, 24 h; also: nearly all actives have a fitted effect of over 60% in size
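Luminescence read-out of NPC1 promoter-driven luciferase in stably transfected Huh7 cells; compounds delivered in DMSO and left 24 h at 37C, 5% CO2, qHTS titration format.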
FLuc counter – firefly luciferase modulation, counter-screen for miR-21 project. P08659. purified FLuc, Km substrates, luminescence inhibition. Potency, µM (highest dose often 57.5 µM), usual class: inhibitors. hit rate 6.9% among 360,000. AID 588342; also: nearly all actives have a fitted effect of over 55% in size
Target sequence (P08659 whole entry, looked up): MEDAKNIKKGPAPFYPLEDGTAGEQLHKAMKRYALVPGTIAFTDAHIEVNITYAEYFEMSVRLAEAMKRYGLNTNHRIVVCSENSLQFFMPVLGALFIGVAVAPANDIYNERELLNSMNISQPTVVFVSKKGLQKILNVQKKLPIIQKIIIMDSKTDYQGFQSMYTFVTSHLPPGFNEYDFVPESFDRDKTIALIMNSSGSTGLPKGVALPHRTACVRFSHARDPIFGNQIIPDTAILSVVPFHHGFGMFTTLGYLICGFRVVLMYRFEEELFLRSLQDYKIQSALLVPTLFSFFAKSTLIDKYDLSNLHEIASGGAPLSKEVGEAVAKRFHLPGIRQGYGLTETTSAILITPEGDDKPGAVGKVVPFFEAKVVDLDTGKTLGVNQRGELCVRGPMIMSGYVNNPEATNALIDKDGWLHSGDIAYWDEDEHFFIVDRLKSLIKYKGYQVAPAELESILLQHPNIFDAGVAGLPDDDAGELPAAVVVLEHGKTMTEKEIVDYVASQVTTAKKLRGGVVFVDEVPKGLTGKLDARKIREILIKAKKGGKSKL
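Purified P. pyralis luciferase (10nM final) with 10uM D-luciferin and 10uM ATP (Km levels) in 50mM Tris acetate pH 7.5, 10mM Mg acetate, 0.01% Tween-20, 0.05% BSA; qHTS 6-point titration, ~60 µM downward; luminescence read.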
SMN2 splice enh – increases expression of the SMN2 splice variant | Potency, µM (doses to about 46.1 µM), most hits filed as activators | hit rate 2.8% among 210,000 | AID 1458 | HEK293 SMN2-luciferase splicing reporter, luminescence, 30-36 h; also: nearly all actives have a fitted effect of over 55% in size
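HEK293 cells carry an SMN2 […]–luciferase reporter in which exon 7 inclusion puts luciferase in frame. Cells were plated 10-12 h before compound addition, then incubated 30-36 h at 37C. ONE-Glo luminescence was read; sodium butyrate at 4.5 mM final served as control.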
ELG1 genotoxic – genotoxicity induction in ELG1-luciferase HEK293T cells; hit rate 1.3% among 330,000; HEK293T ELG1-luciferase reporter, luminescence, 16 h; AID 504466; Potency, µM (series often up to 46 µM), actives largely listed as activators; also: nearly all actives have a fitted effect of over 60% in size
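Genotoxic stress is detected as increased luminescence from luciferase-tagged ELG1 in HEK293T cells, measured with ONE-Glo after a 16 hr treatment at 37 °C.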
Rab9 promoter act – activators of Rab9 promoter; Potency, µM (doses to about 9.22 µM), hits mostly activators; Huh7 Rab9 promoter-luciferase reporter, luminescence, 24 h; hit rate 2.8% among 320,000; also: nearly all actives have a fitted effect of over 60% in size
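Huh7 cells stably carrying a Rab9 promoter-luciferase reporter, 1500 cells per well in OP-MEM I with 10% FBS, treated with compound 24 hours at 37C. Luciferase activity read by luminescence after 10 minutes with Amplite reagent.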
Hits are given with their value; n = inactive; u = inconclusive; x = not tested or not shown; [ ] = another dose, or the depositor's remark. Calls follow the shape of the dose curve; as a rule, active = well fitted curve in the direction sought with a large enough effect; inconclusive = small, poorly fitted or top-dose-only effect, or another doubt; inactive = no such curve, though single readings can be large; an effect the other way counts as inactive or inconclusive.

SMILES | ELG1 DNA repair | NPC1 promoter act | FLuc counter | SMN2 splice enh | ELG1 genotoxic | Rab9 promoter act
Cc1ccc(-n2ncc3c(NCc4ccccc4)ncnc32)cc1 | u | 3.5µM | n | x | 4.6µM | u
CC(=O)c1c(C)[nH]c(C2=NNC(=NC(C)(C)C)SC2)c1C | u | 1.8µM | 24µM | 13µM | 15µM | 1.6µM
COC(=O)Cn1nnc(-c2cccc(OC)c2)n1 | n | n | 27µM | n | n | n
c1cncc(-c2nnc3sc(C4CCCCC4)nn23)c1 | n | n | n | n | n | n
Cc1ccc(NC(=O)OCc2cccs2)cc1 | u | 1.6µM | 5.4µM | x | 2.9µM | 1.1µM
O=C(NCCc1cn2ccccc2n1)c1ccccc1F | n | n | n | n | n | n
Cc1ccc(C(=O)Nc2cccc(S(=O)(=O)N(C)c3ccccc3)c2)o1 | u | n | n | x | n | n
O=c1oc2ccccc2c(O)c1C=NCc1ccccn1 | n | n | u | n | n | n
O=C(O)c1ccccc1C(=O)Nc1cccc([N+](=O)[O-])c1 | n | n | n | x | n | n
CCn1nc(NC(=O)Cc2ccc(OC)cc2)c2cc3cc(C)ccc3nc21 | u | n | u | x | u | n
NC(=O)C1(N2CCCCC2)CCN(C(=O)Nc2ccc(F)cc2F)CC1 | x | x | n | n | x | x
CC(=O)Nc1sc2c(c1C#N)CCCCC2 | u | n | u | n | n | n
Cc1nc2ccccc2c(=O)n1/N=C/c1ccccn1 | u | n | n | n | n | n
CCOc1ccc(C(=O)Nc2cc(NC(=O)c3ccc(OCC)c(Cl)c3)cc(C(=O)O)c2)cc1Cl | n | n | n | n | n | n
COc1cccc(C(=O)Nc2ccc3oc(-c4cccc5c(Br)cccc45)nc3c2)c1 | x | x | n | n | x | x
COc1ccc(/C(C)=N/Nc2ccccc2Cl)c(O)c1 | u | n | 11µM | x | u | n
O=C(CSc1cn(CC(=O)N2CCCCCC2)c2ccccc12)Nc1ccccc1F | x | x | n | x | x | x
CC1CCCCN1C(=O)COC(=O)Cc1c[nH]c2ccccc12 (centres undefined) | n | x | x | x | n | x
O=C(N[C@H]1C/C=C\C[C@@H](CC(=O)N(CCO)Cc2ccccc2)C(=O)N[C@H](Cc2c[nH]c3ccccc23)COC1=O)OCC1c2ccccc2-c2ccccc21 | 20.6µM | x | x | x | n | x
CC(C)(C)C(=O)NC1=NN(c2c(Cl)cc(Cl)cc2Cl)C(=O)C1 | n | n | n | x | n | n
O=C(O)c1nn(-c2ccccc2-c2n[nH]c(=O)[nH]c2=O)c(=O)[nH]c1=O | n | n | n | n[9.22 µM] | n | n
CCOc1ccc(N2CC(NC(=O)c3ccc(S(=O)(=O)N4CCCC4)cc3)CC2=O)cc1 (centres undefined) | x | x | n | x | x | x
O=C1/C(=C/C=C/c2ccco2)SC(=S)N1c1ccc(O)cc1 | u | n | 21.3µM | x | n | n
CCCCOC(=O)Nc1ccc(C(=O)OCCC)cc1 | u | n | 19µM | n | u | n
O=C(CCCN1C(=O)/C(=C/c2ccccc2Cl)SC1=S)NNC(=O)c1ccccc1 | n | n | n | n | n | n
SMILES | ELG1 DNA repair | NPC1 promoter act | FLuc counter | SMN2 splice enh | ELG1 genotoxic | Rab9 promoter act
CNC(=O)C1CCC(Cn2c(=O)c3sccc3n(CC(=O)Nc3ccccc3)c2=O)CC1 (centres undefined) | x | x | n | x | x | x
CCOc1nc2c(c(=O)n(C)c(=O)n2C)n1Cc1ccccc1Cl | 8.2µM | n | n | n | n | n
CN(C)c1ccc(/C=N/NC(=O)c2ccco2)cc1 | u | 0.79µM | 2.7µM | 8.9µM | 4.1µM | 0.56µM
CC1CCN(C(=O)COC(=O)c2ccc3c(c2)C(=O)N(Cc2ccco2)C3=O)CC1 | n | n | u | x | n | n
CCc1ccccc1NC(=O)Cn1nnc(C(=O)Nc2ccc(C)c(F)c2)c1N | x | x | n | x | x | x
C1=Nc2ccccc2CN1c1ccccc1 | u | u | 15µM | 7.9µM | u | u
COc1ccc(NC(=O)c2ccccc2C)cc1 | u | 1.41µM | 9.53µM | x | u | 3.16µM
Cc1ccccc1COc1ccc(-c2nnn(CC(=O)O)n2)cc1 | n | n | 16.9µM | x | n | n
Nc1nc(N2CCN(C(=O)c3ccco3)CC2)nc2ccc(Br)cc12 | u | 2µM | 9.53µM | 7.94µM | u | 1.12µM
CN1/C(=C/C(=O)C2CCC2)Sc2ccccc21 | u | u | 16.9µM | u | u | u
CCCCc1nn2c(=O)cc(CN(CC)c3ccccc3)nc2s1 | x | x | n | x | x | x
CCc1cccc(CC)c1N(COC)C(=O)Cn1nnc2ccccc21 | n | n | n | n | n | n
CCOc1ccc(S(=O)(=O)NCCC(=O)Nc2cccc(C(=O)OC)c2)cc1 | u | n | n | x | n | 3.16µM
CC1=CCC2C(=O)N(c3cccc(C(=O)Nc4ccccc4Cl)c3)C(=O)C2C1 (centres undefined) | n | n | n | x | n | n
Cc1noc(C)c1COC(=O)c1cccc(S(=O)(=O)N2c3ccccc3CC2C)c1 (centres undefined) | 18µM | n | n | n | n | n
Cc1ccc(C)c(OCC(=O)Nc2ccccc2C(=O)N2CCOCC2)c1 | n | n | n | x | n | n
COc1ccc(C(=O)NOCc2ccccc2)cc1 | u | u | 1.9µM | x | u | u
O=C(N/N=C/c1cccc2cccnc12)c1ccccc1O | u | n | 7.6µM | x | 21µM | n
COc1ccccc1NC(=O)Nc1ccc(N2CCOCC2)cc1 | u | u | 17µM | n | u | u
Cc1ccc(C(=O)NCCc2csc(C)n2)cc1 | u | u | 9.5µM | 14µM | 18µM | 3.2µM
O=C(OCC(=O)c1c[nH]c2ccccc12)C1=COCCO1 | u | u | 15µM | u | u | 3.5µM
Brc1ccc(-c2csc(N3CCOCC3)n2)cc1 | u | u | 8.5µM | x | n | 4µM
CCOC(=O)C1=C(COC(=O)/C=C/c2cccc(OC)c2OC)NC(=O)NC1C (centres undefined) | u | n | n | x | n | n
CCOC(=O)c1cc(-c2ccccc2)sc1NC(=O)CSc1nnc(N)s1 | u | n | u | n | n | n
Cc1c(C(=O)Nc2ccc(F)cc2)nnn1-c1cccc(C(F)(F)F)c1 | 5.8µM | n | n | n | n | n
CCC1CN(C(=O)N2CCC(C(=O)N3CCN(c4ccccc4)CC3)CC2)c2ccccc2O1 (centres undefined) | x | x | n | x | x | x
CC1(C)CC(=O)C(C(c2ccncc2)C2C(=O)CC(C)(C)CC2=O)C(=O)C1 | n | n | n | n | n | n
COc1ccccc1NCC(=O)NNC(C)C(=O)Nc1cccc(Cl)c1 (centres undefined) | n | n | n | n | n | n
CC(C)c1ccc(NC(=O)c2ccc(CN3CC(=O)N4CCCCC4C3=O)cc2)cc1 (centres undefined) | x | x | 11µM | x | x | x
C=CCc1ccccc1OCC(O)CN1CCN(CCN2C(=O)c3cccc4cccc(c34)C2=O)CC1 (centres undefined) | 21µM | n | n | n | n | n

Assay outcomes as filed in PubChem BioAssay.
